Drawing on PubChem BioAssay (NCI), this text covers growth inhibition for 40 compounds.

Each structure is given as a SMILES string. Compounds without any hit were thinned out: in the full panel of roughly 79,000, 15% have a hit. Values without a mark were called inactive. Rule as the data show it: active = growth inhibition above about 70%; inactive = the rest.

The assay can be described thus: NCI Yeast Anticancer Drug Screen. Data for the mlh1 rad18 strain (AID 175). The following applies: S. cerevisiae mlh1 rad18 strain growth inhibition; at 50.0 µM; stronger effect = higher value. A digest of the protocol: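 Test agents were incubated with a yeast strain of defined genotype (DNA damage repair defect). Inhibition of growth was derived by comparison with vehicle-exposed cultures.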
Turning to `COC(=O)n1sc(SC)nc1=N`, the growth inhibition was 3.55%. To `CC(=O)CC(=O)Nc1cccc(C)c1` belongs -5.65%; to `Cc1ccc(S(=O)(=O)N(Cc2cccc([N+](=O)[O-])c2)c2ccc(C(=O)O)cc2)cc1`, 21.1%; to `COC(=O)/C=C(\S/C=C(/c1ccccc1)N1CCn2c(C(=O)c3ccccc3)c(C(=O)OC)c(C(=O)OC)c21)C(=O)OC`, 15.2%. To `CCN(CC)C(=O)C1(C)NS(=O)(=O)c2ccccc2C1=O` (stereo not given) belongs -9.45%; to `CC12CCC(=O)C=C1CCC1C2C(=O)CC2(C)C1CCC2(O)C(=O)Cn1c(=O)[nH]cc(F)c1=O` (stereo not given), 2.3%.

As to `CC(C)(C=O)OC(=O)c1cc([N+](=O)[O-])cc([N+](=O)[O-])c1`, the growth inhibition is 1.6%. To `Cc1ccc(NC(=O)Oc2ccc3ccccc3c2)cc1NC(=O)Oc1ccc2ccccc2c1` belongs -1.85%; to `CN1CCCC1c1cccnc1.O=C(O)c1ccccc1O.O=C([O-])c1ccccc1[OH2+].O=C([O-])c1ccccc1[OH2+].[Mn+2]` (stereo not given), 4.15%; to `CCOC(=O)c1c(C)c2c(n1C)CCC(C(=O)OCC)C2=O` (stereo not given), 0.45%. With `CC(C)C1CCC(=O)CC1` the figure was -4.9%; with `CCS(=O)c1ncc2cnccn12` (stereo not given), -18.8%; with `NC(N)=Nc1nc2ccc(Cl)cc2[nH]1`, 11%.

`Cc1c(CCO)sc[n+]1CC(=O)c1ccccc1`: the growth inhibition was 1%. With `Fc1ccc(N=Cc2ccc(C=Nc3ccc(F)cc3)cc2)cc1` the figure was 27.2%.

Turning to `O=C(CC(=O)c1ccc(Cl)cc1)c1ccc(Cl)cc1`, the growth inhibition is 4.45%. With `O=[N+]([O-])CC1=CCCCC1` the figure was 16.6%.

`COC(=O)C(C(=O)C(=O)Nc1nc2ccc(OC)cc2s1)c1cnc2ccccc2n1` (stereo not given): the growth inhibition was -6.15%. With `O=c1oc2ccc(Cl)cc2c(OCCO)c1Cl` the figure was -1.15%; with `CCC(CC)OC(=O)Nc1cccc2ccccc12`, -14.6%. With `CN1CCC(O)(C(C)(C)C)CC1` the figure was -68.9%; with `CCOC(=O)C(NNc1ccccc1)C(=O)C(F)(F)F` (stereo not given), 18.6%.

On to `CN(C)Cc1cc(N=Nc2ccc(Cl)cc2)ccc1O`, for which the growth inhibition is 46.3%. To `CN(C)N=Nc1c(Cl)cccc1Cl` belongs 7.75%.

In the case of `CC(=O)Nc1cccc(C)n1`, the growth inhibition is 1.7%. As for `CC(CCCSC(=N)N)SC(=N)N` (stereo not given), the growth inhibition is 12.6%. To `Cc1ccc(S(=O)(=O)Nc2ccc(S(C)(=O)=O)cc2)cc1` belongs 3.3%. With `COc1cc2c(cc1OC)-c1ccc3cc4c(cc3c1N(C)C2)OCO4` the figure was -2.65%; with `C=CCOC(=O)c1c(Cl)c(Cl)c(Cl)c(Cl)c1C(=O)O`, 23.9%; with `O=C1NC(=O)C(c2ccc(Cl)cc2)N1` (stereo not given), -15.2%. With `O=C(O)CCCCCC1=CCCCC1` the figure was 23.5%.

For `CC(C)=CCC/C(C)=C\COC=O`, the growth inhibition is 50.9%. In the case of `COc1cccc(-c2nnc(-c3cccc(OC)c3)o2)c1`, the growth inhibition was 0.2%. To `CCCCCCCCC(=O)OCC(=O)c1ccc(-c2ccccc2)cc1` belongs 3.65%. With `CCCCCCCCCCCCCCCCCCCCCCBr` the figure was 14.3%; with `C[Si](C)(C)C#CCOC=C1CC1`, -34.5%; with `Cc1cc(Cl)ccc1N1C(=O)C(=O)C(c2nc3ccccc3s2)C(=O)C1=O`, 12.5%. Consider `CCOC(=O)/C=C/SCCCC(=O)O`, for which the growth inhibition was 42.2%.

Regarding `Cc1cc(C)c(C(=O)c2cccc(Cl)c2)c(C)c1`, the growth inhibition is 22%. To `O=NN(CCCl)C(=O)N(C1CCCCC1)C1CCCCC1` belongs 27.7%.
